FID counter = counter-screen for HCV NS3 helicase inhibitors: DNA intercalator displacement; inhibition, % at 7.9 µM; DNA fluorescent intercalator displacement, fluorescence; hit rate 0.17% among 290,000; in the data active means inhibition above about 37%;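 further: 0% = vehicle and 100% = reference compound; higher means more ethidium bromide displaced from hairpin DNA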
MEKK3 PB1 HTS = MEKK3-MEK5 PB1 interaction, increase or decrease; Q99759; bead-based flow cytometry, Alexa488-MEK5 binding to MEKK3; actives lie on both sides; 0 = blocked by unlabeled MEK5, 100 = vehicle; binding response (% of control), % at 10 µM; hit rate 1.4% among 290,000; AID 1529;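 active means binding response more than 3 SD above or below the average of its plate-row segment, actives on both sides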;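 further: Alexa488 bead fluorescence after subtracting the streptavidin-only scavenger bead signal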
MEKK2 mut-MEK5 = signal of MEK5 binding to mutant human MEKK2 PB1 domain; bead flow cytometry, Alexa488-MEK5 binding to MEKK2 mutant; percent response, % at 10 µM; hit rate 0.35% among 290,000; in the data active means percent response above about 24%, passing the limit was not always enough
MEKK2 WT-MEK5 = raises or lowers MEK5 binding to wildtype human MEKK2 PB1 domain. binding response (% of control), % at 10 µM. Q9Y2U5. bead flow cytometry, Alexa488-MEK5 binding to MEKK2 WT; actives lie on both sides. hit rate 1.1% among 290,000; in the data active means binding response below about 67% or above about 130%
dFosB activator = activators of mouse delta FosB homodimer; activation, % at 25 µM; AID 493131; hit rate 0.99% among 340,000; purified delta FosB, TAMRA-CDK5 oligo fluorescence polarization; percent of positive-control signal above neutral wells;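 active means mean activation above about 17%, with every replicate also reaching it, limit read from the data, passing the limit was not always enough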
Target sequence (P13346 whole entry, looked up): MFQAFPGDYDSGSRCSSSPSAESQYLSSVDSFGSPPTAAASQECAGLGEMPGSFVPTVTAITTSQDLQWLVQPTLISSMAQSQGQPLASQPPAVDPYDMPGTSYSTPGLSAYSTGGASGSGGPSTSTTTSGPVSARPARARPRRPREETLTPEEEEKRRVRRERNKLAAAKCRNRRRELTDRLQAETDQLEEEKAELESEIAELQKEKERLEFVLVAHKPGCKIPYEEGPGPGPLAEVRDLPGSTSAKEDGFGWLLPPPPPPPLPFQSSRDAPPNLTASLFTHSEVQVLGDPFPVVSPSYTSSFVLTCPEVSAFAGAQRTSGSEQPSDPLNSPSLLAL
MEKK2wt confirm = raises or lowers MEK5 binding to wildtype human MEKK2, retest. shares compounds with MEKK3 PB1 HTS. bead flow cytometry, Alexa488-MEK5 binding to MEKK2 WT; actives lie on both sides. binding response (% of control), % at 10 µM. hit rate 2.4% among 5,900. AID 1892; in the data active means binding response below about 16% or above about 210%; inactive means in between
MEKK2mut-MEK5 = signal of MEK5 binding to mutant human MEKK2, retest; shares compounds with MEKK3 PB1 HTS; hit rate 2% among 5,900; bead flow cytometry, Alexa488-MEK5 binding to MEKK2 mutant; percent response, % at 10 µM; in the data active means percent response mostly above about 71%, no sharp cut-off; inactive means mostly below about 38%;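 further: higher means compound restores mutant binding toward wildtype level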
MEKK3-MEK5 inh = confirmation of inhibitors of MEK5 binding to human MEKK3. shares compounds with MEKK3 PB1 HTS. bead flow cytometry, Alexa488-MEK5 binding to MEKK3; stronger effect = lower value. binding response (% of control), % at 10 µM. hit rate 1.8% among 5,900. AID 1894;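 active means binding response below 72% of control, or above a set upper limit, though filed actives all read lower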;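 further: 100% = DMSO only wells and 0% = binding blocked by excess unlabeled MEK5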
* marks the source's active call; other numbers are inactive results; . = not tested or not shown; ! = a repeat was not active; [ ] = remark or other dose. Compounds with a hit are over-represented: about 2.9% of the library has one in this group of screens.

SMILES | FID counter | MEKK3 PB1 HTS | MEKK2 mut-MEK5 | MEKK2 WT-MEK5 | dFosB activator | MEKK2wt confirm | MEKK2mut-MEK5 | MEKK3-MEK5 inh
S=C(NCCN1CCOCC1)Nc1ccc(Br)cc1 | 2 | 145* | 0 | 104 | 7 | 99 | -7 | 100
COc1ccc2cc(S(=O)(=O)n3cnc(C)c3)ccc2c1 | -10 | 93 | -5 | 92 | 6 | . | . | .
COc1ccccc1CC1CC(=O)N(c2ccccc2)C1=O (stereo unspecified) | -3 | 106 | 4 | 105 | 0 | . | . | .
CCc1ccc(C(C(=O)NC2CCCC2)N(CCOC)C(=O)CCC(=O)Nc2cc(C)on2)cc1 (stereo unspecified) | -45 | 103 | -1 | 100 | -9 | . | . | .
COc1ccc(/C=N/Nc2cc(C)nc3ccccc23)cc1 | 33 | 112 | 43* | 228* | 53* | 177 | 48 | 111
O=C(Nc1sc2c(c1C(=O)NCCCO)CCCC2)c1ccccc1 | -12 | 98 | -1 | 103 | -8 | . | . | .
COCCN=c1scc(-c2cc(OC)c(OC)c(OC)c2)n1/N=C/c1c(C)[nH]c2ccccc12 | -23 | 84 | 77* | . | -9 | 94 | -6 | 88
Cc1cccc(C)c1NC(=O)COC(=O)COc1ccc2c(C)cc(=O)oc2c1 | -2 | 95 | -3 | 96 | 0 | . | . | .
O=C(CSc1nnc(CNc2ccc(F)cc2)o1)OC1CCCCC1 | -20 | 2.0*[inhibitor] | -16 | 2.0*[inhibitor] | 2 | 95 | -3 | 99
CCCC(C)C(=O)Nc1ncc(S(=O)(=O)c2ccc([N+](=O)[O-])cc2)s1 (stereo unspecified) | 12 | 104 | 3 | 103 | -8 | . | . | .
CCc1ccc(NC(=S)N2CCC(NC(=O)c3ccccc3OC)CC2)cc1 | -25 | 95 | -3 | 95 | -8 | . | . | .
COc1ccc(/C=C/C(=O)NCCn2c(C)cc3ccccc32)cc1OC | -17 | 67*[inhibitor] | 5 | 83 | 9 | 110 | 11 | 103
Fc1ccc([C@@H]2CCNC[C@H]2COc2ccc3c(c2)OCO3)cc1 | 31 | 112 | 6 | 144*! | -2 | 128 | 13 | 101
O=C(CCCCCNc1nc(=S)[nH]c2ccccc12)NCc1ccccc1Cl | -6 | 108 | -9 | 92 | . | . | . | .
COc1cccc(NC(=O)N2CCN(c3cccc(C)c3C)CC2)c1 | -31 | 0.0*[inhibitor] | -17 | 0.0*[inhibitor] | -6 | 98 | 0 | 103
COc1ccc(C2(C(=O)N3CCCC3)CCOCC2)cc1OC | 0 | 96 | -1 | 95 | 2 | . | . | .
CCCCCNCC(=O)Nc1cccc(C(=O)Nc2cccc(C(F)(F)F)c2)c1 | 28 | 97 | 29 | 174* | -124 | 157 | 20 | 106
O=C(O)c1ccc(/C=C/c2nc3sc4c(c3c(=O)[nH]2)CCC4)cc1 | -4 | 68 | -7 | 81 | -9 | . | . | .
COc1ccc2cc(/C=N/O)c(Cl)nc2c1 | 0 | 67*[inhibitor] | -3 | 77 | 10 | 98 | 0 | 97
COc1ccc(-n2c(=S)[nH]c3cc(C(=O)Nc4cccc(C)c4)ccc3c2=O)cc1 | -6 | 155* | -1 | 105 | 15 | 101 | 4 | 103
Fc1cccc(CN2CCN(Cc3nc(CCc4ccccc4)no3)CC2)c1 | -7 | 99 | 6 | 100 | -6 | . | . | .
O=C(Nc1nnc(-c2ccccc2F)s1)C1CCN(S(=O)(=O)c2ccc(Cl)cc2)CC1 | 1 | 96 | 1 | 101 | 3 | . | . | .
Cc1ccc(Nc2nc(N3CCOCC3)c3ccccc3n2)cc1 | 19 | 103 | 4 | 100 | 1 | . | . | .
OCc1ccccc1OCCCN1CCC(Cc2ccccc2)CC1 | 13 | 112 | 24* | 194* | 11 | 142 | 18 | 102
Cc1cccc(N2CC(C(=O)Nc3nnc(SCc4ccccn4)s3)CC2=O)c1 (stereo unspecified) | -59 | 102 | 4 | 104 | -25 | . | . | .
SMILES | FID counter | MEKK3 PB1 HTS | MEKK2 mut-MEK5 | MEKK2 WT-MEK5 | dFosB activator | MEKK2wt confirm | MEKK2mut-MEK5 | MEKK3-MEK5 inh
C#CCOCCOCCOCCNc1nc(N2CCN(C(=O)[C@H](CCCCN)n3cc([C@@H](N)CO)nn3)CC2)nc(N2CCN(C(=O)[C@H](Cc3cc4ccccc4[nH]3)n3cc([C@@H](N)CC(C)C)nn3)CC2)n1 | 49* | 111 | 67* | 195* | . | 125 | 14 | 104
O=c1ccc(Cl)cn1Cc1ccccc1F | 1 | 127* | 7 | 91 | 7 | 95 | -2 | 95
CN1CCc2c(sc3nc(SCC(N)=O)n(-c4ccccc4)c(=O)c23)C1 | 0 | 99 | 79* | 105 | 1 | 94 | -6 | 99
CCCCC(=O)NC(=S)Nc1cccc(NC(=O)c2ccccc2)c1 | -9 | 49*[inhibitor] | -15 | 61 | 1 | 96 | -6 | 99
COc1cc(C(=S)N2CCCC2)ccc1OCC(N)=O | -3 | 95 | 3 | 100 | 1 | . | . | .
C=CCOc1c2ccc(C(=O)NCCc3ccc(C)cc3)cc2nn1C | -17 | 126* | 14 | 123 | 0 | 68 | -14 | 93
Cc1cccc(C(=O)OCC(=O)N2CC(C)CC(C)C2)c1C (stereo unspecified) | . | . | . | . | -9 | . | . | .
CSc1ccccc1NC(=O)CN1CC(C)OC(C)C1 (stereo unspecified) | -10 | 133* | 3 | 114 | 2 | 110 | 2 | 98
CC(C)c1ccc(N(C(=O)CNC(=O)c2ccco2)C(C(=O)NC2CCCC2)c2ccncc2)cc1 (stereo unspecified) | -47 | 103 | 5 | 105 | -7 | . | . | .
O=C(COC(=O)c1cccc(OC(F)F)c1)NCC1CCCO1 (stereo unspecified) | . | . | . | . | -4 | . | . | .
Cc1occc1C(=O)NNC(=O)c1ccc(F)cc1 | -1 | 0.0*[inhibitor] | -17 | -1.0*[inhibitor] | -4 | 104 | 2 | 103
NC(=O)c1ccc(NC(=O)COC(=O)C2(c3ccccc3F)CCCC2)cc1 | -11 | 73*[inhibitor] | -2 | 88 | -10 | 100 | 1 | 103
Cc1cc(C)c2nc3sc(C(=O)N4CCOCC4)c(N)c3cc2c1 | -17 | 29*[inhibitor] | -13 | 17*[inhibitor] | -13 | 102 | 0 | 97
COC(=O)C1=C(C(=O)OC)C(c2ccc(OC)c(OC)c2)c2sc(=O)[nH]c2S1 (stereo unspecified) | -19 | 55*[inhibitor] | -17 | 60*[inhibitor] | 2 | 90 | -8 | 90
CCOC(=O)CC(=O)CSc1nccc(-c2cccnc2)n1 | -10 | 43*[inhibitor] | -23 | 54 | 1 | 95 | -8 | 97
C=CCN1C=C2C(=O)C(C)(OC(=O)CCC(=O)OC)C(=O)C=C2C=C1C1CC1 (stereo unspecified) | . | 85 | 2 | 88 | -2 | . | . | .
CCOC(=O)N1CCC(NC(=O)CCc2nc(-c3ccccc3F)no2)CC1 | -19 | 96 | -3 | 101 | -2 | . | . | .
CCN1/C(=C\C=C(C(C)=O)C(C)=O)Sc2ccccc21 | -14 | 95 | -12 | 87 | -12 | . | . | .
CN(CC(=O)Nc1ccccc1Cl)C(=O)COC(=O)c1ccc(C(F)(F)F)cc1 | . | . | . | . | -8 | . | . | .
